According to PubChem BioAssay AID1376 (SRMLSC, 2008):
Out of some 220,000 compounds screened, about 530 (0.24%) were called active. What follows is part of a selection rich in actives, with near analogues and random picks from the rest. Potency and affinity values are given separately. A number with no mark means an inactive call. No stated cut-off is given here; in the data, active means inhibition above about 13%; inconclusive means no clear call, values can overlap the other calls; inactive means below that.

target: Bifunctional protein GlmU (Mycobacterium tuberculosis (strain ATCC 25618 / H37Rv)) (UniProt P9WMN3); test: inhibition of mycobacterial GlmU enzyme – biochemical, glucosamine-1-phosphate acetyltransferase (AID 1376);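 further: 0% = complete reaction with vehicle and 100% = reaction without substrate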; conditions: M. tuberculosis GlmU acetyltransferase enzyme assay; active compounds read high;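 tested at 30 µM in the primary screen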
Sequence (P9WMN3 whole entry, looked up): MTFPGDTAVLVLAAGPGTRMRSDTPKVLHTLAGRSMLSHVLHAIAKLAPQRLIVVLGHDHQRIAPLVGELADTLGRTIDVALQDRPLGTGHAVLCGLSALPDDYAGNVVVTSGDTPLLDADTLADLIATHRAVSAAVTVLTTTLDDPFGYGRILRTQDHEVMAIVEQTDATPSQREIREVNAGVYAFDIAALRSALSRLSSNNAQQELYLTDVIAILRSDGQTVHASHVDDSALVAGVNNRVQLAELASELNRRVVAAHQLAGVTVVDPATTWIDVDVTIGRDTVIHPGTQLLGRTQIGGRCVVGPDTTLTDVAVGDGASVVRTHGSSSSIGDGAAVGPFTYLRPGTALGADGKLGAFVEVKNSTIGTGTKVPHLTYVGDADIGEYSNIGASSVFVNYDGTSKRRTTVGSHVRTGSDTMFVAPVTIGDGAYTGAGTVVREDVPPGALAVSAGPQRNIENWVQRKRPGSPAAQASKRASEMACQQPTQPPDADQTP

| SMILES | inhibition |
| --- | --- |
| CCc1nnc(NC(=O)CSc2nc3c(c(=O)n2C)SC(C)C3)s1 (configuration not stated) | 3.46% |
| O=C1C2C3C=CC(C3)C2C(=O)N1CCCCN1C(=O)C2C3C=CC(C3)C2C1=O (configuration not stated) | 4.77% |
| O=C(NC(Oc1ccccc1)C(Cl)(Cl)Cl)c1ccccc1 (configuration not stated) | 2.49% |
| CN(C)S(=O)(=O)c1ccc(C(=O)NCc2ccco2)cc1 | 7.54% |
| CC1=CC(C)C(C(=O)O)C(C(=O)O)C1 (configuration not stated) | 4.72% |
| Cc1nc(S/C(=C/c2ccc(-c3ccc(C(=O)O)cc3)o2)C(=O)O)n[nH]1 | 11.3% |
| COc1cccc(Nc2ccccc2C(=O)O)c1 | -2.96% |
| CCn1c(C)nc2cc(C(=O)N/N=C/c3cccc(O)c3O)ccc21 | -2.26% |
| O=C(CN(Cc1cccs1)C(=O)CNS(=O)(=O)c1ccc(F)cc1)NCC1CCCO1 (configuration not stated) | 3.23% |
| O=C1CC(=O)N(c2cccc(F)c2)N1 | 8.59% |
| CCOc1cc2c(cc1C=O)OC(C)C2 (configuration not stated) | -3.18% |
| Cc1cc(C)c2nc(SCCc3ccccc3)nc(C)c2c1 | 6.08% |
| CC1(C)OC(=O)C(=Cc2ccc(-c3ccc(Cl)c(C(=O)O)c3)o2)C(=O)O1 | 6.43% |
| COc1ccc(NCC(=O)Nc2ccccc2C#N)cc1Cl | 16.5% (active) |
| C=CCN1C(=NC(=O)CCC(=O)O)SC2CS(=O)(=O)CC21 (configuration not stated) | 0.93% |
| CCOc1ccc(C(=O)NCC(=O)OCC(=O)Nc2ccc(C)c(S(=O)(=O)N(C)C)c2)cc1 | -3.11% |
| COc1ccccc1NC(=O)N1CCC(c2nnc(SCC(N)=O)n2C)CC1 | 5.75% |
| Cc1cccc(C(=O)NC(Oc2ccccc2)C(Cl)(Cl)Cl)c1 (configuration not stated) | 0.69% |
| COc1ccc(OC)c(-c2oc3ccccc3c(=O)c2O)c1 | 0.78% |
| COc1ccc(Sc2ccc(/C=C3\C(=O)NN(c4ccccc4)C3=O)o2)cc1 | 7.34% |
| O=C1c2ccccc2S(=O)(=O)c2cc(C(=O)N3CCN(c4ccccc4)CC3)ccc21 | -0.95% |

| SMILES | inhibition |
| --- | --- |
| CC1=NOC(=O)/C1=C\c1ccc(-c2ccc(Cl)c(C(=O)O)c2)o1 | 19.4% |
| O=C(Nc1cccc(C(=O)N2CCOCC2)c1)c1cccnc1 | 2.11% |
| O=C(Cn1ccc([N+](=O)[O-])n1)N1CCCCC1 | 1.12% |
| CC(C)NC(=O)CSc1nnc2sc3ccccc3n12 | 7.28% |
| Cc1cc(NC(=O)CSC2=Nc3ccccc3C3=NC(Cc4ccccc4)C(=O)N23)n[nH]1 (configuration not stated) | -1.18% |
| Cc1ccc2c(c1C)NC(C(=O)O)C1CC=CC21 (configuration not stated) | 13.2% (active) |
| COc1ccc(C(C(=O)NC(C)(C)C)N(CC2CCCO2)C(=O)CCC(=O)Nc2cc(C)on2)cc1 (configuration not stated) | 16.9% (active) |
| CSc1ccccc1C(=O)C1CCCN(Cc2ccn[nH]2)C1 (configuration not stated) | 10.5% |
| COC(C(=O)NCc1ccc(C)cc1)c1ccccc1 (configuration not stated) | -0.55% |
| COc1ccc(N2CC(C(=O)Nc3ccc4c(c3)OCO4)CC2=O)cc1 (configuration not stated) | -2.39% |
| O=C(Nc1cccc(Cl)c1)Nc1nnc(CSCCOc2ccc(Cl)cc2)s1 | -7.81% |
| CC(C)C(OC(=O)c1ccco1)C(=O)NC1CCCCC1 (configuration not stated) | 1.45% |
| CC(=O)c1ccc2c(c1)C1C(Cl)C(Sc3ccccc3[N+](=O)[O-])CC1C(c1ccccc1)N2 (configuration not stated) | 8.36% |
| O=C(Nc1cccc([N+](=O)[O-])c1)c1ccccc1 | -2.61% |
| CC(/C=C1\SC(=S)N(C(C(=O)O)C(C)C)C1=O)=C\c1ccccc1 (configuration not stated) | 3.64% |
| CCOc1ccccc1NC1=C(Cl)C(=O)N(c2ccc(OC)cc2)C1=O | -5.57% |
| O=C1C2C3C=CC(C3)C2C(=O)N1CCCCCCN1C(=O)C2C3C=CC(C3)C2C1=O (configuration not stated) | -4.36% |
| O=C(O)c1cc(-c2ccc(/C=N/Nc3ccc(Cl)cc3)o2)ccc1Cl | -0.42% |
| CC(C)(C)c1ccc(Oc2ccc(NC(=O)c3cccs3)cn2)cc1 | -0.97% |
| O=C(O)c1cc(-c2ccc(/C=C3\NC(=O)N(c4ccc(Cl)cc4)C3=O)o2)ccc1Cl | 27% (active) |
| CCOc1ccc(N2C(=O)C3C(c4ccccc4)=NN(c4ccccc4)C3C2=O)cc1 (configuration not stated) | 4.13% |

| SMILES | inhibition |
| --- | --- |
| CSC1=NSC2=NC(=O)/C(=C\c3coc4ccccc4c3=O)C(=N)N12 | 7.97% |
| O=C(Nc1cccc(Cl)c1)Nc1ccccc1C(=O)O | 2.52% |
| O=c1c(C(c2c(O)nc3n(c2=O)CCS3)c2cccc3ccccc23)c(O)nc2n1CCS2 | 15.3% (active) |
| CS(=O)(=O)N(CC(=O)Nc1cccc(F)c1)c1cccc([N+](=O)[O-])c1 | 2.56% |
| Cc1cc(C(F)F)n2ncc(C(=O)NCc3ccc(F)cc3)c2n1 | 3.5% |
| O=C(NC12CC3CC(CC(C3)C1)C2)c1cncc(O)c1 | 14.9% (active) |
| Cc1sc2nc(SCc3ccccc3)n(Cc3ccco3)c(=O)c2c1C | -1.04% |
| Cc1cc(N2CCOCC2)ccc1/C=C1/SC(=O)NC1=O | -0.05% |
| CC12CCC(c3nnc(SCc4ccc(Cl)cc4)nc31)C2(C)C (configuration not stated) | 7.21% |
| O=C(CCSc1ccccc1)Nc1nnc(-c2ccccc2)o1 | -1.24% |
| COc1ccccc1OCCCCN1CCN(C(c2ccccc2)c2ccccc2)CC1 | -0.89% |
| O=c1c2c([nH]c3ccccc13)CCCC2 | 1.46% |
| O=C/C(=C\Nc1ccccn1)c1nc2cc(Cl)ccc2o1 | -1.58% |
| CCN(CC)S(=O)(=O)c1ccc(OC)c(NC(=O)c2ccc([N+](=O)[O-])cc2)c1 | -2.82% |
| CCOC(=O)c1[nH]c2ccccc2c1NC(=O)c1ccc2c(c1)OCO2 | -1.52% |
| Cc1cccc(NC(=O)CCc2ccc(S(=O)(=O)NC3CCCCC3)cc2)c1 | 4.56% |
| CCN(CC)C(=O)Cc1c(O)c2ccccc2[nH]c1=O | 1.17% |
| Clc1ccc(-c2csc(Nc3cccnc3)n2)cc1 | -1.87% |
| Nc1nc(=S)c2ncn(C3CCCC3)c2[nH]1 | 7.24% |
| Cc1ccc(C(=O)C2CCN(CC(=O)NC3CCCCC3)CC2)cc1 | 1.4% |
